# Test results as given in PubChem BioAssay (NCI).
# About 83,000 compounds went through this panel and 20% of them were active in at least one assay; those are over-represented in the sample as a whole.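 Compound tested at a single concentration for 48 hours in 96-well plates; a percent growth value below 10 was scored as active.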 Unmarked numbers belong to inactive results. The source made the active and inactive calls.
# Legend:
# Assay in all cases: NCI-60 one-dose screen, 48 h (100 = growth as untreated, 0 = no growth, -100 = all killed)
# Conditions in all cases: 10 µM unless noted
# NCI-H23 lung = system: NCI-H23 lung
# NCI-H226 lung = system: NCI-H226 lung
# NCI-H322M lung = system: NCI-H322M lung
# HOP-62 NSCLC = system: HOP-62 NSCLC
# NCI-H460 lung = system: NCI-H460 lung
# HOP-92 NSCLC = system: HOP-92 NSCLC
# NCI-H522 lung = system: NCI-H522 lung
# A549/ATCC NSCLC = system: A549/ATCC NSCLC
# 786-0 renal = system: 786-0 renal
# DU-145 prostate = system: DU-145 prostate
# K-562 leukemia = system: K-562 leukemia
# MALME-3M melanoma = system: MALME-3M melanoma
# MDA-MB-231 breast = system: MDA-MB-231 breast
# RXF 393 renal = system: RXF 393 renal
# SF-268 CNS = system: SF-268 CNS
# SF-295 CNS = system: SF-295 CNS
# SF-539 CNS = system: SF-539 CNS
# UACC-257 melanoma = system: UACC-257 melanoma
# M14 melanoma = system: M14 melanoma
# COLO 205 colon = system: COLO 205 colon
SMILES,growth (NCI-H23 lung),growth (NCI-H226 lung),growth (NCI-H322M lung),growth (HOP-62 NSCLC),growth (NCI-H460 lung),growth (HOP-92 NSCLC),growth (NCI-H522 lung),growth (A549/ATCC NSCLC),growth (786-0 renal),growth (DU-145 prostate),growth (K-562 leukemia),growth (MALME-3M melanoma),growth (MDA-MB-231 breast),growth (RXF 393 renal),growth (SF-268 CNS),growth (SF-295 CNS),growth (SF-539 CNS),growth (UACC-257 melanoma),growth (M14 melanoma),growth (COLO 205 colon)
CCN(CC)S(=O)(=O)c1ccc(S(=O)(=O)N2CCC[C@@H](C(=O)N3CCN(c4nc(C(C)C)no4)CC3)C2)cc1,50%,82.1%,88.7%,66.8%,70.8%,77.1%,60.2%,67.1%,89.6%,62.6%,30.9%,85.3%,81.3%,64.5%,69%,52.8%,74.3%,45.1%,78.8%,–
COCCOc1cc2ncnc(N3CCN(c4cc(S(C)(=O)=O)c(C)cc4Cl)CC3)c2cc1OCCOC,81.9%,81.4%,–,100%,102%,53.3%,90.6%,90.6%,105%,96.8%,88.9%,87%,96%,99.7%,91.8%,90.5%,92%,91.1%,111%,97.1%
Cc1ccccc1/C=C/C(=O)c1cccc(OCCCOc2cccc(C(=O)/C=C/c3ccccc3C)c2)c1,88.5% [3 µM],88.9% [3 µM],106% [3 µM],114% [3 µM],99.8% [3 µM],85.9% [3 µM],80.5% [3 µM],86% [3 µM],103% [3 µM],102% [3 µM],73.6% [3 µM],108% [3 µM],94.8% [3 µM],98.3% [3 µM],99.4% [3 µM],90.6% [3 µM],103% [3 µM],103% [3 µM],103% [3 µM],–
COc1cc(-c2cncn2-c2ccc(-c3nc4ccc(F)cc4s3)cc2)ccc1F,71%,85.2%,–,102%,35.4%,94.3%,55.9%,69.1%,90.8%,-7.18% (active),62.8%,99.3%,103%,52.5%,81.3%,90%,92.8%,79.7%,102%,82.7%
CCN(CC)CCn1c2ccc(O)cc2c2sc3cc(O)ccc3c(=O)c21,25.8%,68.2%,–,38.4%,8.46% (active),60.5%,35.1%,21.6%,27%,43.6%,14.8%,15.6%,43.5%,26.6%,42%,17.6%,18.1%,55.4%,19.6%,30.3%
CNC(=O)c1[nH]cc(-c2ccc(OC)cc2)c1-c1cc(OC)c2c(c1OC)OCO2,97.6%,97.8%,–,85.3%,105%,89.6%,101%,99.1%,96.7%,110%,105%,95%,100%,97.5%,101%,97.6%,103%,104%,101%,118%
O=S(=O)(Nc1ccc(Cl)c(C(F)(F)F)c1)c1ccc(-c2cnc(C3CC3)o2)cc1,20.4%,–,44.4%,12.2%,7.09% (active),-18.5% (active),-1.8% (active),8.92% (active),25.9%,15.5%,5.12% (active),28.7%,15.6%,8.55% (active),13.7%,22.2%,-35.8% (active),-0.635% (active),10.9%,2.71% (active)
CC(C)c1ccc(Cc2cnc(NC(=O)c3cc(Br)cs3)s2)cc1,47.6%,–,45.6%,35.8%,13.6%,35.7%,-1.16% (active),31.4%,31.3%,38.5%,18.2%,31.1%,55.8%,-5.08% (active),48.2%,9.99% (active),4.75% (active),53.4%,15.8%,15.4%
